Most compounds without a hit are left out; they make up all but 10% or so of the library.
hNpr1 antagonist = blocks ANP-stimulated signaling of human Npr1 receptor; HEK293 hNpr1 GloSensor cGMP, ANP-stimulated luminescence; 1.6% of 76,000 active; Potency, µM (top dose mostly 46.3 µM), without a hit: at the highest dose activity change, negative = inhibition, hits mostly inhibitors; AID 1347048; calls by dose curve; further: potency means the concentration at half of the fitted maximal effect; on the % scale 0 is the no-effect control and ±100 the full control effect; nearly all actives have a fitted effect of over 60% in size
Target sequence (P16066 whole entry, looked up): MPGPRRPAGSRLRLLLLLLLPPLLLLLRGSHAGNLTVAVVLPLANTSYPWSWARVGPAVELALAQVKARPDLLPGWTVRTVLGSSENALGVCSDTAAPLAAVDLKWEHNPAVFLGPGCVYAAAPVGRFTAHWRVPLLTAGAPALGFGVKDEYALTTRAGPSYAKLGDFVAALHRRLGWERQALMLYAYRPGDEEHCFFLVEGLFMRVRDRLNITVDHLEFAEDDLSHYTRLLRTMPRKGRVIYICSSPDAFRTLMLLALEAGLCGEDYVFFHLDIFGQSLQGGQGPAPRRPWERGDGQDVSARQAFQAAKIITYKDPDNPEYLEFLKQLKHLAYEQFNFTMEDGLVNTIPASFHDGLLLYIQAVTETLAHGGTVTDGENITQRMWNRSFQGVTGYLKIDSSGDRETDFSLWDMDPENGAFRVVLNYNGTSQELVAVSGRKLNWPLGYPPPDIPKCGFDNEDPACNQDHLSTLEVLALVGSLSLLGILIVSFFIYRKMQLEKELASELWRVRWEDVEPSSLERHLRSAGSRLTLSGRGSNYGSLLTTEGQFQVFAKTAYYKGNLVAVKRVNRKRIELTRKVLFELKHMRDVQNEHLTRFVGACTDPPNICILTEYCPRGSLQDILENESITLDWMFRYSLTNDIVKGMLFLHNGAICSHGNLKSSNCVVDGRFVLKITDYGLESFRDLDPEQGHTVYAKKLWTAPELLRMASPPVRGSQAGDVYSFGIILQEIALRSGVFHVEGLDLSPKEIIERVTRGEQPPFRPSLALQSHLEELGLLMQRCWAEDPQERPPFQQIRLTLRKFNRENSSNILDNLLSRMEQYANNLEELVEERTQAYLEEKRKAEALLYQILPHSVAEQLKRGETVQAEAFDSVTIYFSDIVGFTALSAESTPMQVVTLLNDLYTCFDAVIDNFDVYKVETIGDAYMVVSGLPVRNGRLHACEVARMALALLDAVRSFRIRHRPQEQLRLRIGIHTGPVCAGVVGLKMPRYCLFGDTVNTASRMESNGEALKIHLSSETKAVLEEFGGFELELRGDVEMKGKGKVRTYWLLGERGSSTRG
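HEK293 cells stably expressing human Npr1 and cGMP GloSensor pGS-40F, loaded 2 h with 2% GloSensor reagent, given compound 30 min at room temperature. Luminescence read before and 20 min after 0.1 nM hNppA.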
HEK293 tox = cytotoxic compounds in HEK 293 cells; AID 1345083; 6.6% of 94,000 active; HEK 293 viability, ATP luminescence (CellTiter-Glo), 48-72 h; Potency, µM (top dose mostly 115 µM), without a hit: top-dose activity change, negative = cytotoxicity, actives largely listed as inhibitors; further: potency means the concentration at half of the fitted maximal effect; on the % scale 0 is the no-effect control and ±100 the full control effect; nearly all actives have a fitted effect of over 60% in size
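Luminescence from cellular ATP, measured with CellTiter-Glo, indicates HEK 293 viability. Cells plated at 250 cells/well are treated with compound for 48 or 72 hr at 37 degree Celsius before reagent addition.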
GPT2 inhibitor = inhibitors of human GPT2 alanine aminotransferase; Q8TD30; Recombinant GPT2, coupled pyruvate oxidase/HRP Amplex Red fluorescence; Potency, µM (titrated, usually from 57.7 µM), inactives show at the highest dose activity change, negative = inhibition, actives largely listed as inhibitors; 0.25% of 100,000 active; AID 1671188; further: potency means the concentration at half of the fitted maximal effect; on the % scale 0 is the no-effect control and ±100 the full control effect; nearly all actives have a fitted effect of over 60% in size
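Recombinant GPT2 (10ng/uL) with 250uM a-KG and 2mM L-alanine, 30 min at room temperature, in HEPES pH 7.5 buffer. Pyruvate detected by pyruvate oxidase/HRP/Amplex Red fluorescence after 30 min in the dark; AOA (50uM) as positive control.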
Luciferase inh = inhibitors of firefly (Photinus pyralis) luciferase | Potency, µM (titrated, usually from 115 µM), usual class: inhibitors | 2.5% of 76,000 active | P08659 | purified P. pyralis luciferase, luminescence, biochemical; further: potency means the concentration at half of the fitted maximal effect; on the % scale 0 is the no-effect control and ±100 the full control effect; nearly all actives have a fitted effect of over 65% in size
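Luminescence read by CCD imaging after purified firefly luciferase (10nM final) was added to substrate buffer holding 10uM D-luciferin and 10uM ATP, pH 7.5, pre-dosed with compound.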
3T3 cytotox = cytotoxic compounds in NIH 3T3 cells. Potency, µM (titrated, usually from 96.7 µM), inactives show at the highest dose activity change, negative = cytotoxicity, hits mostly inhibitors. NIH 3T3 viability, CellTiter-Glo ATP luminescence, 48-72 h. 4.3% of 94,000 active; further: potency means the concentration at half of the fitted maximal effect; on the % scale 0 is the no-effect control and ±100 the full control effect; nearly all actives have a fitted effect of over 55% in size
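Luminescent ATP readout (CellTiter-Glo, 10 min RT) after 48 or 72 hr compound exposure of NIH 3T3 cells seeded at 400 cells/well in 1536-well format; quantitative HTS.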
NPR1 antag cnf = hNpr1 antagonism, confirmation assay | shares compounds with hNpr1 antagonist | HEK293 hNpr1 cGMP GloSensor luminescence, ANP-stimulated | Potency, µM (highest dose often 57.6 µM), for the others: at the highest dose activity change, negative = inhibition, usual class: inhibitors | 76% of 1,400 active | AID 1347044; calls by dose curve; further: potency means the concentration at half of the fitted maximal effect; nearly all actives have a fitted effect of over 70% in size
Npr2 selectivity = antagonizes human Npr2, subtype selectivity check; shares compounds with hNpr1 antagonist; HEK293 hNpr2 GloSensor cGMP luminescence, CNP-stimulated; Potency, µM (series often up to 57.6 µM), for the others: at the highest dose activity change, negative = inhibition, most hits filed as inhibitors; 67% of 1,400 active; AID 1347046; calls by dose curve; further: potency means the concentration at half of the fitted maximal effect; nearly all actives have a fitted effect of over 70% in size
FLuc counter = inhibits firefly luciferase, false Npr1 antagonist flag | purified FLuc enzyme, luminescence, Km substrate | 0.7% of 1,400 active | Potency, µM (top dose mostly 57.6 µM), inactives show top-dose activity change, negative = inhibition, usual class: inhibitors | AID 1347047 | shares compounds with hNpr1 antagonist; further: potency means the concentration at half of the fitted maximal effect; 0% is about no effect
GloSensor ctrl = control cell line activity, Npr1 antagonist counter-screen | shares compounds with hNpr1 antagonist | HEK293 GloSensor cGMP, SNP-stimulated, luminescence | Potency, µM (titrated, usually from 57.6 µM), without a hit: at the top dose activity change, negative = inhibition, most hits filed as inhibitors | 69% of 1,400 active | AID 1347051; calls by dose curve; further: potency means the concentration at half of the fitted maximal effect; on the % scale 0 is the no-effect control and ±100 the full control effect; nearly all actives have a fitted effect of over 70% in size
GPT2 inh cnf = human alanine aminotransferase 2 inhibition, confirmatory; 90% of 95 active; Potency, µM, usual class: inhibitors; AID 1671187; shares compounds with GPT2 inhibitor; GPT2 enzyme, coupled Amplex Red pyruvate fluorescence
Starred values were filed as active, the others as inactive; i = inactive; u = inconclusive; x = no result given; ! = not active in a repeat; [ ] = remark or other dose. Unless noted, the call rests on the fitted dose curve; in most records, active means well fitted curve in the direction sought with a large enough effect; inconclusive means small, poorly fitted or top-dose-only effect, or another doubt; inactive means no such curve, though single readings can be large; an effect the other way counts as inactive or inconclusive.

SMILES	hNpr1 antagonist	HEK293 tox	GPT2 inhibitor	Luciferase inh	3T3 cytotox	NPR1 antag cnf	Npr2 selectivity	FLuc counter	GloSensor ctrl	others
CCCCn1c(=O)[nH]c2cccnc21	12.6%[70.6 µM]	1.3%[230 µM]	u	i	-12.1%[174 µM]	x	x	x	x
CNC(=O)N1CCCCC1c1nc(CCOCC2CCOCC2)no1 (stereo not drawn)	x	0.4%	i	x	i	x	x	x	x
CN(Cc1cccnc1)c1ccc2ncc(Nc3cc(F)cc(N4CCOCC4)c3)n2n1	u	u	u	i	28.2µM*	35.3µM*	u	-11.0%[86.2 µM]	u
O=C(NCc1cc(F)ccc1F)c1csc(N2CCN(c3ccccc3F)CC2)n1	u	u	-8.0%	i	u	27.3µM*	u	1.5%	u
COc1ccccc1CCC(=O)N1CCC2(CC1)N=C(c1cccc(Br)c1)NO2	-25.7%	u	3.9%	i	u	u	u	3.1%	-29.7%
C[C@@H]1C(=O)O[C@H]2[C@H]1CC[C@@]1(C)Cc3sc(NC(=O)c4ccc(F)c(Cl)c4)nc3[C@@H](C)[C@H]21	-15.6%	u	-2.2%	i	-23.8%	x	x	x	x
CN(C)c1cccc(-c2cnc(NC(=O)c3ccncc3)c3c2CCO3)c1	-2.7%[70.6 µM]	u	i	i	-25.2%[138 µM]	x	x	x	x
O=C(c1ccc2c(c1)OCO2)N1CCC(Cc2nc(-c3ccc(F)cc3)no2)CC1	2.51µM*	u	-10.9%	i	u	2.43µM*	2.17µM*	-6.9%	1.72µM*
O=C(Nc1ccc(Cl)cc1)c1nc2c(o1)CCN(CC1CC1)CC2	u	u	i	i	u	u	-25.8%[86.2 µM]	-22.2%[86.2 µM]	u
CN(C)c1ccc2c(c1)CN(C(=O)c1cnn(C)c1)CCO2	x	-2.5%	1µM*	x	-23.7%	x	x	x	x	GPT2 inh cnf=0.685*
CCOC(=O)[C@H]1[C@@H](O)C(=O)N(Cc2ccccc2)C12CCN(C(=O)c1ccc(Cl)cc1)CC2	x	-16.6%	x	x	u	x	x	x	x
Cc1cc(C)c(-c2csc(NC(=O)c3ccccc3)n2)c(C)c1	x	x	-0.3%	x	x	x	x	x	x
COc1ccc2nc(C[C@@H]3C[C@@H](C(C)C)[C@H](CNCc4ccccc4OC)C=C3C)[nH]c2c1	-26.0%	20µM*	0.2%	i	28.2µM*	u	u	-1.6%	-26.0%
O=C1NCc2ccccc2CC12CCCN(CC1CC=CCC1)C2 (stereo not drawn)	x	-2.9%	-6.2%	x	i	-20.5%	-13.5%	1.2%	6.4%
Cc1nn2c(c1-c1ccccc1OCc1ccccc1)N(C(=O)c1ccn(C)n1)CCC2	-0.2%[70.6 µM]	-18.2%[172 µM]	3.9%[88.5 µM]	i	u	x	x	x	x
c1ccc(CCN2CCNc3cc(Nc4ccc(N5CCOCC5)cc4)ncc3C2)cc1	-4.6%[70.6 µM]	50.1µM*	14.1µM*	i	35.5µM*	x	x	x	x	GPT2 inh cnf=6.27*
COc1ccccc1OCc1cc(C(=O)NCc2cccc(C)c2)n[nH]1	-0.3%	u	3.9%	i	-28.2%	x	x	x	x
COc1ccc(F)cc1Nc1cnc2ccc(N(C)Cc3cccnc3)nn12	7.94µM*	35.5µM*	u	i	u	25µM*	25µM*	-4.6%[86.2 µM]	17.7µM*
CC(=O)Nc1ccc(C(=O)N2CCC3(CC2)N=C(c2ccc(Br)cc2)NO3)cc1	12.6µM*	u	i	i	-22.3%	19.3µM*	15.3µM*	-4.3%	15.3µM*
COc1cc(N2CCC(N3CCN(C)CC3)CC2)ccc1Nc1ncnc(Nc2ccccc2S(=O)(=O)C(C)C)n1	x	x	4.32µM*!	x	x	x	x	x	x	GPT2 inh cnf=1.53*
O=C(Nc1cccc(Cl)c1)C1CCN(c2cc(C(F)(F)F)ncn2)CC1	u	u	i	i	u	24.3µM*	u	5.1%	u
O=C(NC1CCOCC1)c1cc(-c2ccccc2F)cc2c1OCCN2Cc1cccnc1	2.0%	u	-4.3%	i	-26.1%	x	x	x	x
COc1ccc(Nc2cnc3ccc(N(C)Cc4cccnc4)nn23)cc1	-15.3%[70.6 µM]	u	1.3%[88.5 µM]	i	u	x	x	x	x
COc1ccc(NC2CCCN(C(=O)c3ccccc3C(F)(F)F)C2)cc1OC (stereo not drawn)	2.3%	u	u	i	-23.9%	x	x	x	x	GPT2 inh cnf=3.85*
CCc1ccc(CN2CCCC23Cc2ccccc2CNC3=O)s1 (stereo not drawn)	x	u	i	x	u	-20.9%	-5.1%	4.3%	0.1%
SMILES	hNpr1 antagonist	HEK293 tox	GPT2 inhibitor	Luciferase inh	3T3 cytotox	NPR1 antag cnf	Npr2 selectivity	FLuc counter	GloSensor ctrl	others
CN(C)c1ccc(CN2CCC3(CC2)CC(=O)c2ccccc2O3)cc1	13.1%	-6.6%	i	i	-5.5%	x	x	x	x
Clc1ccc2c(c1)Nc1ccccc1S2	x	x	u	x	x	x	x	x	x	GPT2 inh cnf=3.43*
COc1cc(N2CCC(O)CC2)ccc1Nc1cc(Nc2ccccc2S(=O)(=O)C(C)C)c2cc[nH]c2n1	x	x	3.43µM*!	x	x	x	x	x	x	GPT2 inh cnf=3.43*
CCc1ccc(CN2CCC3(Cc4ccccc4CNC3=O)C2)cc1 (stereo not drawn)	x	u	i	x	u	x	x	x	x
COc1ccc(NC2CCCN(CC(=O)Nc3ccc(C)cn3)C2)cc1 (stereo not drawn)	u	-28.4%	u	i	-17.6%	x	x	x	x	GPT2 inh cnf=5.44*
Cc1ccc(C(CC(=O)N2CCC(C)CC2)c2cn(C)c3ccccc23)cc1 (stereo not drawn)	-9.3%	-15.2%	-5.9%	i	-26.1%	x	x	x	x
O=C(C1CCCN1C(=O)c1ccc(F)cc1)N1CCC(N2Cc3cccn3C2=O)CC1 (stereo not drawn)	x	-12.0%	-20.0%	x	-20.4%	x	x	x	x
O=C(c1cccc(Cl)c1)N1CCC2(CC1)NC(=O)N(c1ccccc1Cl)N2	0.0%	u	u	i	u	x	x	x	x
N#Cc1ccc(CN2CCC3(CC2)CC(c2cccnc2)=NO3)cc1	22.4µM*	79.4µM*	i	i	-20.1%[138 µM]	19.8µM*	22.2µM*	0.6%[86.2 µM]	17.7µM*
COc1cc(N2CCC(C(N)=O)CC2)ccc1Nc1nc(N)c(Cl)c(Nc2ccccc2S(=O)(=O)C(C)C)n1	x	x	1.37µM*	x	x	x	x	x	x	GPT2 inh cnf=3.85*
O=C1NC(=NC2CCCC2)C2(CCCN(Cc3cccnc3)C2)N1c1cc(F)cc(F)c1 (stereo not drawn)	x	2.2%	u	x	25.1µM*	-16.1%	-0.1%	2.6%	-7.7%

Source: PubChem (National Center for Advancing Translational Sciences (NCATS))
